The full ranking holds about 8,300 sequences; the median of “log2 fold change of degron read counts, EGFP-low vs EGFP+ sorted cells (limma voom), compound-induced degradation” is about -1.1, and the highest 2% start at about 3.2. The list comes from a sample in which the highest values are over-represented; it also holds similar and randomly drawn sequences.
Biological target: T1, CRBN, Q96SW2
T1 chain: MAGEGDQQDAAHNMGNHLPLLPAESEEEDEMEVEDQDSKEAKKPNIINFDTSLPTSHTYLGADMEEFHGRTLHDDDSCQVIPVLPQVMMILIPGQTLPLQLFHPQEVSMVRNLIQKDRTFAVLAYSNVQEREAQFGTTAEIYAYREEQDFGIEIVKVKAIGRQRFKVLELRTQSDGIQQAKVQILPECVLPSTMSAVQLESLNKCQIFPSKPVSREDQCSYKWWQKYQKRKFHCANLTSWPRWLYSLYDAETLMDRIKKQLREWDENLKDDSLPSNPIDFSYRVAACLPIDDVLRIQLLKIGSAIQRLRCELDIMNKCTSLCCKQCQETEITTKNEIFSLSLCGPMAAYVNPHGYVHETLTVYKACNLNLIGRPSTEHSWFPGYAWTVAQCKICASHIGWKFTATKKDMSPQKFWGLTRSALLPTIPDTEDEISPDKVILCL
Assay: log2 fold change of degron read counts, EGFP-low vs EGFP+ sorted cells (limma voom), compound-induced degradation; higher = more compound-induced degradation of the degron-EGFP fusion; degrons are variants of IKZF1/3 zinc finger 2; compound dose not given here
Settings: Jurkat, 18 h

[1] = compound: compound 19 (5-tert-butyl-thalidomide)
[2] = compound: compound 22 (5-morpholino-thalidomide)
[3] = compound: compound 33 (diphenyl IMiD analogue)
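Note: pooled lentiviral library of zinc finger degron-EGFP fusions in mCherry-positive Jurkat cells, FACS-sorted after compound exposure, with degron abundance counted by next-generation sequencing.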

B1: 46F_47S_49D_50V_52G_53A_54I_55F_67L_, Q9UKT9 (peptide)
chain: FSCDVCGAIFTQKGNLLRHIKL
- log2 fold change of degron read counts [1]: -0.277
- log2 fold change of degron read counts [2]: -1.23
- log2 fold change of degron read counts [3]: -0.103
- log2 fold change of degron read counts (compound: thalidomide): -1.43

B2: 46F_47C_49E_50I_52G_53R_54E_55F_67L_, Q9UKT9 (peptide)
chain: FCCEICGREFTQKGNLLRHIKL
- log2 fold change of degron read counts [1]: -2.44
- log2 fold change of degron read counts [2]: -2.4
- log2 fold change of degron read counts [3]: -1.78
- log2 fold change of degron read counts (compound: thalidomide): -1.56

B3: 46F_47N_49P_50I_52G_53R_54D_55F_67L_, Q9UKT9 (peptide)
chain: FNCPICGRDFTQKGNLLRHIKL
- log2 fold change of degron read counts [1]: -1.89
- log2 fold change of degron read counts [2]: -1.85
- log2 fold change of degron read counts [3]: -1.07
- log2 fold change of degron read counts (compound: thalidomide): -1.09

B4: 46F_47S_49S_50V_52G_53H_54Q_55F_67L_, Q9UKT9 (peptide)
chain: FSCSVCGHQFTQKGNLLRHIKL
- log2 fold change of degron read counts [1]: -2.44
- log2 fold change of degron read counts [2]: -3.11
- log2 fold change of degron read counts [3]: -2.86
- log2 fold change of degron read counts (compound: thalidomide): -2.7

B5: 46L_47C_49E_50I_52G_53F_54E_55C_67L_, Q9UKT9 (peptide)
chain: LCCEICGFECTQKGNLLRHIKL
- log2 fold change of degron read counts [1]: -0.329
- log2 fold change of degron read counts [2]: -0.269
- log2 fold change of degron read counts [3]: -0.566
- log2 fold change of degron read counts (compound: thalidomide): 0.603

B6: 46F_47H_49N_50Q_52G_53A_54K_55F_67L_, Q9UKT9 (peptide)
chain: FHCNQCGAKFTQKGNLLRHIKL
- log2 fold change of degron read counts [1]: -1.43
- log2 fold change of degron read counts [2]: -1.66
- log2 fold change of degron read counts [3]: -2.35
- log2 fold change of degron read counts (compound: thalidomide): -1.73

B7: 46F_47L_49D_50V_52G_53A_54A_55F_67L_, Q9UKT9 (peptide)
chain: FLCDVCGAAFTQKGNLLRHIKL
- log2 fold change of degron read counts [1]: -0.47
- log2 fold change of degron read counts [2]: -1.3
- log2 fold change of degron read counts [3]: 0.2
- log2 fold change of degron read counts (compound: thalidomide): -0.799

B8: 46F_47F_49E_50I_52G_53R_54C_55F_67L_, Q9UKT9 (peptide)
chain: FFCEICGRCFTQKGNLLRHIKL
- log2 fold change of degron read counts [1]: 0.787
- log2 fold change of degron read counts [2]: 0.568
- log2 fold change of degron read counts [3]: 0.232
- log2 fold change of degron read counts (compound: thalidomide): -0.767

B9: 46L_47C_49P_50I_52G_53F_54A_55C_67L_, Q9UKT9 (peptide)
chain: LCCPICGFACTQKGNLLRHIKL
- log2 fold change of degron read counts [1]: 2.49
- log2 fold change of degron read counts [2]: 2.68
- log2 fold change of degron read counts [3]: 2.8
- log2 fold change of degron read counts (compound: thalidomide): 2.77

B10: 46L_47S_49P_50I_52G_53F_54A_55C_67L_, Q9UKT9 (peptide)
chain: LSCPICGFACTQKGNLLRHIKL
- log2 fold change of degron read counts [1]: 2.81
- log2 fold change of degron read counts [2]: 2.91
- log2 fold change of degron read counts [3]: 2.59
- log2 fold change of degron read counts (compound: thalidomide): 2.54

B11: 46L_47T_49P_50I_52G_53F_54A_55C_67L_, Q9UKT9 (peptide)
chain: LTCPICGFACTQKGNLLRHIKL
- log2 fold change of degron read counts [1]: 2.49
- log2 fold change of degron read counts [2]: 3.12
- log2 fold change of degron read counts [3]: 2.65
- log2 fold change of degron read counts (compound: thalidomide): 3.02

B12: 46L_47E_49P_50I_52G_53F_54A_55C_67L_, Q9UKT9 (peptide)
chain: LECPICGFACTQKGNLLRHIKL
- log2 fold change of degron read counts [1]: 1.75
- log2 fold change of degron read counts [2]: -0.131
- log2 fold change of degron read counts [3]: 2.17
- log2 fold change of degron read counts (compound: thalidomide): 3.17

B13: 46L_47D_49P_50I_52G_53F_54A_55C_67L_, Q9UKT9 (peptide)
chain: LDCPICGFACTQKGNLLRHIKL
- log2 fold change of degron read counts [1]: 0.373
- log2 fold change of degron read counts [2]: -0.371
- log2 fold change of degron read counts [3]: 0.648
- log2 fold change of degron read counts (compound: thalidomide): 1.61

B14: 46L_47K_49P_50I_52G_53F_54A_55C_67L_, Q9UKT9 (peptide)
chain: LKCPICGFACTQKGNLLRHIKL
- log2 fold change of degron read counts [1]: 1.2
- log2 fold change of degron read counts [2]: -0.283
- log2 fold change of degron read counts [3]: -0.872
- log2 fold change of degron read counts (compound: thalidomide): 1.19

B15: 46L_47F_49P_50I_52G_53F_54A_55C_67L_, Q9UKT9 (peptide)
chain: LFCPICGFACTQKGNLLRHIKL
- log2 fold change of degron read counts [1]: 3.05
- log2 fold change of degron read counts [2]: 3.52
- log2 fold change of degron read counts [3]: 2.44
- log2 fold change of degron read counts (compound: thalidomide): 1.94

B16: 46L_47Y_49P_50I_52G_53F_54A_55C_67L_, Q9UKT9 (peptide)
chain: LYCPICGFACTQKGNLLRHIKL
- log2 fold change of degron read counts [1]: 2.98
- log2 fold change of degron read counts [2]: 3.33
- log2 fold change of degron read counts [3]: 2.6
- log2 fold change of degron read counts (compound: thalidomide): 1.77

B17: 46L_47A_49P_50I_52G_53F_54A_55C_67L_, Q9UKT9 (peptide)
chain: LACPICGFACTQKGNLLRHIKL
- log2 fold change of degron read counts [1]: 3.6
- log2 fold change of degron read counts [2]: 2.95
- log2 fold change of degron read counts [3]: 2.05
- log2 fold change of degron read counts (compound: thalidomide): 2.43

B18: 46L_47V_49P_50I_52G_53F_54A_55C_67L_, Q9UKT9 (peptide)
chain: LVCPICGFACTQKGNLLRHIKL
- log2 fold change of degron read counts [1]: 1.96
- log2 fold change of degron read counts [2]: 3.25
- log2 fold change of degron read counts [3]: 2.26
- log2 fold change of degron read counts (compound: thalidomide): 3.56

B19: 46L_47R_49P_50I_52G_53F_54A_55C_67L_, Q9UKT9 (peptide)
chain: LRCPICGFACTQKGNLLRHIKL
- log2 fold change of degron read counts [1]: 2.16
- log2 fold change of degron read counts [2]: 2.14
- log2 fold change of degron read counts [3]: 2.39
- log2 fold change of degron read counts (compound: thalidomide): 2.57

B20: 46L_47N_49P_50I_52G_53F_54A_55C_67L_, Q9UKT9 (peptide)
chain: LNCPICGFACTQKGNLLRHIKL
- log2 fold change of degron read counts [1]: 2.3
- log2 fold change of degron read counts [2]: 1.32
- log2 fold change of degron read counts [3]: 1.06
- log2 fold change of degron read counts (compound: thalidomide): 1.78

B21: 46F_47K_49N_50I_52G_53A_54T_55F_67L_, Q9UKT9 (peptide)
chain: FKCNICGATFTQKGNLLRHIKL
- log2 fold change of degron read counts [1]: -2.19
- log2 fold change of degron read counts [2]: -2.52
- log2 fold change of degron read counts [3]: -3.31
- log2 fold change of degron read counts (compound: thalidomide): -1.21

B22: 46F_47A_49D_50I_52G_53A_54G_55F_67L_, Q9UKT9 (peptide)
chain: FACDICGAGFTQKGNLLRHIKL
- log2 fold change of degron read counts [1]: 2.54
- log2 fold change of degron read counts [2]: 0.463
- log2 fold change of degron read counts [3]: -0.84
- log2 fold change of degron read counts (compound: thalidomide): -1.45

B23: 46F_47E_49P_50I_52G_53R_54F_55F_67L_, Q9UKT9 (peptide)
chain: FECPICGRFFTQKGNLLRHIKL
- log2 fold change of degron read counts [1]: -1.85
- log2 fold change of degron read counts [2]: -1.84
- log2 fold change of degron read counts [3]: -0.566
- log2 fold change of degron read counts (compound: thalidomide): 0.632

B24: 46F_47F_49E_50I_52G_53H_54T_55F_67L_, Q9UKT9 (peptide)
chain: FFCEICGHTFTQKGNLLRHIKL
- log2 fold change of degron read counts [1]: -2.85
- log2 fold change of degron read counts [2]: -2.26
- log2 fold change of degron read counts [3]: -2.37
- log2 fold change of degron read counts (compound: thalidomide): -2.09

B25: 46F_47Y_49E_50Q_52G_53A_54L_55F_67L_, Q9UKT9 (peptide)
chain: FYCEQCGALFTQKGNLLRHIKL
- log2 fold change of degron read counts [1]: -0.0809
- log2 fold change of degron read counts [2]: 0.128
- log2 fold change of degron read counts [3]: -0.131
- log2 fold change of degron read counts (compound: thalidomide): -1.75

B26: 46F_47Y_49P_50I_52G_53R_54A_55F_67L_, Q9UKT9 (peptide)
chain: FYCPICGRAFTQKGNLLRHIKL
- log2 fold change of degron read counts [1]: -3.1
- log2 fold change of degron read counts [2]: -2.69
- log2 fold change of degron read counts [3]: -2.69
- log2 fold change of degron read counts (compound: thalidomide): -3.4

B27: 46F_47H_49P_50Q_52G_53A_54T_55F_67L_, Q9UKT9 (peptide)
chain: FHCPQCGATFTQKGNLLRHIKL
- log2 fold change of degron read counts [1]: -1.34
- log2 fold change of degron read counts [2]: -1.81
- log2 fold change of degron read counts [3]: 0.0255
- log2 fold change of degron read counts (compound: thalidomide): -1.77

B28: 46F_47R_49D_50V_52G_53A_54E_55F_67L_, Q9UKT9 (peptide)
chain: FRCDVCGAEFTQKGNLLRHIKL
- log2 fold change of degron read counts [1]: -2.43
- log2 fold change of degron read counts [2]: -1.82
- log2 fold change of degron read counts [3]: 0.12
- log2 fold change of degron read counts (compound: thalidomide): -1.26
